# What was measured:
# [1] = inhibitors of PAF-induced NFkB signaling in CF airway cells, dose response, cell-based, uHTS hits, panel, cytotoxicity readout (AID 624344); conditions: CF bronchial epithelial cells, PAF-induced NFkB reporter inhibition, with PAF, run 1; at 79 µM (top of the series) unless noted
# [2] = as above; conditions: CF bronchial epithelial cells, PAF-induced NFkB reporter inhibition, with PAF, run 2; at 79 µM (top of the series) unless noted
Structure (SMILES),inhibition [1],inhibition [2]
O=C(N/N=C/c1ccccc1Cl)c1[nH]c2ccc(Br)cc2c1-c1ccccc1,105%,109%
COc1ccc(-n2c(C)cc3cc(OC(C)=O)ccc32)cc1,86.5%,70.9%
COc1cc(NC(=O)c2cc3ccccc3cc2OC)ccc1NC(=O)c1cccs1,98.1%,107%
COc1cccc(NC(=O)Nc2nnc(CC(=O)Nc3ccccc3)s2)c1,90.4%,85.1%
COC(=O)N1C(=O)[C@@](c2ccc(OC)cc2)(C(C)C)N1C(=O)OC,101%,102%
c1nc(N2CCOCC2)c2c3c(sc2n1)CCCC3,98.5%,107%
COc1ccc(S(=O)(=O)N(C(C)=O)c2ccc(OC(C)=O)c3ccccc23)cc1[N+](=O)[O-],59.1%,99.4% [at 39.5 µM]
CC(C)C[C@H]1CNC(=S)N1C[C@H]1CCCN1C[C@H](Cc1ccccc1)N1C[C@H](Cc2ccc(O)cc2)N(CC2CCCCCC2)C1=S,103%,112%
O=C(NCc1ccco1)c1nc2c(nnn2Cc2ccccc2Cl)c(=O)[nH]1,115%,107%
CC(=O)c1c(O)cc(O)c(C(C)=O)c1O,110%,101%
CC(=O)c1cccc(NC(=O)COC(=O)c2ccc(S(C)(=O)=O)c([N+](=O)[O-])c2)c1,92.5%,93.4%
Cn1c(Sc2ccc(Cl)cc2)c(C=O)c2ccccc21,119%,107%
COc1ccc(-c2cnc3c(NC=O)cc(-c4ccccc4OC)cn23)cc1OC,93.5%,102%
CCNC(=O)C1(C)CCCN(Cc2ccc(-c3ccccc3)o2)C1 (stereo unspecified),94%,74.8%
O=C(O)/C=C/c1ccc2c(-c3ccccc3)onc2c1,113%,105%
COc1ccc([C@]2(C(C)C)ON(c3ccccc3C(F)(F)F)C2=O)cc1,103%,91.5%
CCCCCCc1cc2cc(S(=O)(=O)c3ccc(F)cc3)c(=O)oc2cc1O,103%,87.3%
CCN(CC)CCN(C(=O)CCS(=O)(=O)c1ccccc1)c1nc2c(C)cc(C)cc2s1,106%,115%

# Reference: PubChem BioAssay
